POLK inh = qHTS for Inhibitors of Polymerase Kappa | DNA polymerase kappa (Homo sapiens), Q9UBT6 | Potency, µM (highest dose often 107 µM), without a hit: at the top dose activity, negative = inhibition, usual class: inhibitors | purified Pol kappa, fluorescent DNA synthesis assay, 10 min | AID 588579, 2011 | 400,000 tested, 0.53% active; further: potency means the concentration at half of the fitted maximal effect; on the % scale 0 is the no-effect control and ±100 the full control effect
Target sequence (Q9UBT6 whole entry, looked up): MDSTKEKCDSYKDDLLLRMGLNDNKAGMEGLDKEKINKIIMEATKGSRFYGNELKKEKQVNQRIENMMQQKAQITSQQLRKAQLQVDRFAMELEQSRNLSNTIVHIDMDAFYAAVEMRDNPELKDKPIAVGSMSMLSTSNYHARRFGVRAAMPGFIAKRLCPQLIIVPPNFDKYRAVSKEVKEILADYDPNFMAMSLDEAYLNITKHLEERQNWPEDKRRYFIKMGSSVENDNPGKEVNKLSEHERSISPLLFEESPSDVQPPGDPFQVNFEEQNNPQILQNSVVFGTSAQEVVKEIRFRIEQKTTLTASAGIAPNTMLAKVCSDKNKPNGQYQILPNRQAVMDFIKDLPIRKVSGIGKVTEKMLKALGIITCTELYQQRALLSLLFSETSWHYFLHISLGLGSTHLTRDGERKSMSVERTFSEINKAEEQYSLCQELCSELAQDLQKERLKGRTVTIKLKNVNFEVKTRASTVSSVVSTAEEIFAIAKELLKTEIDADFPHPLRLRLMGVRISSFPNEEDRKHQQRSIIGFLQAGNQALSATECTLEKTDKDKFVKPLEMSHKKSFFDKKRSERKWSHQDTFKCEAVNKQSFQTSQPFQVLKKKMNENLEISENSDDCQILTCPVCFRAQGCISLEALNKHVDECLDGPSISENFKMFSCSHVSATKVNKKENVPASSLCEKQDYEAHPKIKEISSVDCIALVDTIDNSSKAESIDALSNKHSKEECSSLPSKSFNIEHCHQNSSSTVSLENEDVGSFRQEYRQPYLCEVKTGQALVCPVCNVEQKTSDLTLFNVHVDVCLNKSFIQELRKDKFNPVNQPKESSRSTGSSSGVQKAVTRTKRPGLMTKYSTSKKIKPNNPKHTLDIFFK
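Activity was followed as the change in fluorescence between reads at 0 and 10 min after starting the reaction with 50 nM substrate. Beforehand, 10 nM polymerase had been preincubated with compound for 15 min at room temperature.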
WRN inhibitor = qHTS for Inhibitors of WRN Helicase. Potency, µM (titrated, usually from 114 µM), without a hit: top-dose activity change, negative = inhibition, hits mostly inhibitors. 360,000 tested, 0.46% active. WRN helicase unwinding, fluorescent forked duplex, kinetic; further: potency means the concentration at half of the fitted maximal effect; on the % scale 0 is the no-effect control and ±100 the full control effect; nearly all actives have a fitted effect of over 55% in size
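Enzyme (20 nM final) and test compound sit together 15 min at room temperature before substrate addition. Substrate is a single-forked duplex oligonucleotide (100 nM) labelled with fluorophore and quencher, with 2 mM ATP; helicase unwinding raises red fluorescence, read kinetically.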
Pol iota inh = qHTS for Inhibitors of Polymerase Iota; DNA polymerase iota (Homo sapiens), Q9UNA4; 390,000 tested, 1% active; Potency, µM (series often up to 115 µM), for inactives: top-dose activity, negative = inhibition, most hits filed as inhibitors; Pol iota fluorescent replication assay, 10 min; further: potency means the concentration at half of the fitted maximal effect
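Fluorescent replication assay read twice, at 0 min and 10 min after adding 50 nM (final) substrate. Enzyme (10 nM) and compounds were first incubated 15 min at room temperature; enzyme-free buffer wells were negative controls.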
POLH inh = qHTS for Inhibitors of Polymerase Eta. recombinant Pol eta, fluorescent DNA replication assay. AID 588591, 2011. Potency, µM (doses to about 114 µM), for the others: top-dose activity change, negative = inhibition, usual class: inhibitors. 390,000 tested, 1.2% active. DNA polymerase eta (Homo sapiens), Q9Y253; further: potency means the concentration at half of the fitted maximal effect; on the % scale 0 is the no-effect control and ±100 the full control effect
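Pol eta (10 nM) was preincubated with compounds for 15 min at room temperature, after which fluorescent replication substrate (50 nM final) was added to start the reaction. Fluorescence was read kinetically at 0 and 10 min.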
PI5P4Ka inh = qHTS for Inhibitors of phosphatidylinositol 5-phosphate 4-kinase (PI5P4K) | PI5P4Kalpha enzyme, ADP-Glo luminescence, 60 min; hits give low values | max response, % | 330,000 tested, 1.2% active | AID 652105, 2013; active means max response of -50% or lower; inconclusive means between -30% and -50%; inactive means -30% or higher; further: value at the top dose of about 77 µM; on the % scale 0 is the no-effect control and ±100 the full control effect
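PI5P4Kalpha ADP-Glo assay; 5 microM ATP final; 60 min RT reaction; HEPES pH 7.4/EGTA/CHAPS, 5% DMSO; controls lacking substrate or enzyme; luminescent end-point.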
Pol beta inh = qHTS Assay for Inhibitors of DNA Polymerase Beta | Pol beta primer extension/strand displacement, fluorescence kinetic | 340,000 tested, 1.3% active | Potency, µM (top dose mostly 114 µM), without a hit: top-dose activity change, negative = inhibition, most hits filed as inhibitors | P06746; further: potency means the concentration at half of the fitted maximal effect; on the % scale 0 is the no-effect control and ±100 the full control effect
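Reaction started by 50 nM substrate onto compound-treated Pol beta (10 nM, 15 min preincubation, room temperature); plates read at 0 min and 10 min. Normalized concentration-effect data fitted by four-parameter Hill equation.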
TbPGK inh = qHTS for inhibitors of Phosphogylcerate Kinase: Hit Validation Screen. shares compounds with POLK inh. Potency, µM (doses to about 57.5 µM), for the others: top-dose activity change, negative = inhibition, hits mostly inhibitors. TbPGK coupled GAPDH assay, Kinase-Glo luminescence. AID 686980, 2013. 500 tested, 79% active; further: potency means the concentration at half of the fitted maximal effect; on the % scale 0 is the no-effect control and ±100 the full control effect; nearly all actives have a fitted effect of over 65% in size
Pol iota confirm = qHTS for Inhibitors of Polymerase Iota: Confirmatory Assay for Cherry-picked Compounds; shares compounds with POLK inh; Pol iota primer extension, TAMRA/BHQ fluorescence; Potency, µM, usual class: inhibitors; 1,500 tested, 77% active; AID 720496, 2013; further: potency means the concentration at half of the fitted maximal effect
An asterisk follows results filed as active; i = inactive; ? = inconclusive; . = not tested or not shown; [ ] = remark or other dose. Only some compounds are listed: those with a hit (about 2.8% of all), similar ones and a draw of the others. Unless noted, the call rests on the fitted dose curve; in most records, active means well fitted curve in the direction sought with a large enough effect; inconclusive means small, poorly fitted or top-dose-only effect, or another doubt; inactive means no such curve, though single readings can be large; an effect the other way counts as inactive or inconclusive.

SMILES	POLK inh	WRN inhibitor	Pol iota inh	POLH inh	PI5P4Ka inh	Pol beta inh	TbPGK inh	others
Cc1ccc(NC(=O)CS(=O)CC(=O)Nc2ccc(N3CCOCC3)cc2)cc1Cl (stereo not drawn)	?	-35%	18µM*	?	-13	25µM*	.	Pol iota confirm=?
Oc1ccc(-c2cn3ccccc3n2)cc1O	11%	-10%	11%	-12%	-14	0%	.
Cc1c(Cl)cccc1NC(=O)CCCn1nc(C)c2sc3ccccc3c2c1=O	-3%	.	20%	-21%	.	0%	.
CC(=O)Nc1nnc(SCc2cc(=O)c(OC(=O)c3ccccc3)co2)s1	-19%	-1%	-14%	-8%	-1	18%	.
COc1ccc(OC)c(C(=O)COC(=O)c2cccnc2Cl)c1	-19%	1%	20%	2%	1	29%	.
Cc1cn2c(=O)cc(COc3ccc(Cl)cc3)nc2s1	2%	.	25%	4%	.	6%	.
CCOC(=O)C(=O)Cc1cccnn1	?	50µM*	?	2.8µM*	-24	.	13µM*
Cc1cc(C)c2cc3c(N)c(C(=O)Nc4c(C)[nH]c(=O)[nH]c4=O)sc3nc2c1	-20%	?	?	45µM*	-23	?	.	Pol iota confirm=?
COc1ccc(Cl)cc1NS(=O)(=O)c1c(C)nc2scc(C)n2c1=O	15%	.	15%	-9%	.	1%	.
Cc1cc(N=Nc2c(O)c3ccccc3[nH]c2=O)ccc1N=Nc1ccc(C(=O)N(C)C)cc1	-10%	1%	-6%	?	-20	?	.
CCc1ccc(C(=O)c2cn(CC(=O)Nc3ccc4c(c3)OCO4)c3cc(OC)c(OC)cc3c2=O)cc1	5%	.	52%	79µM*	.	6.3µM*	.	Pol iota confirm=42*
CN(C)c1ccc(Nc2nc(N)c3ccccc3n2)cc1	-28%	-7%[57.1 µM]	6%	-8%	?	-3%	13µM*
O=C(Nc1ccc(F)cc1)C1CCN(c2nc3ccccc3nc2C(F)(F)F)CC1	6%	.	18%	-17%	.	-11%	.
COc1ccc(N(C(=O)c2snc(C(N)=O)c2N)C(C(=O)NC2CCCC2)c2cccs2)cc1OC (stereo not drawn)	-18%	-15%[11.6 µM]	8.9µM*	?	1	?	.	Pol iota confirm=?
Cc1ccc(S(=O)(=O)NCc2ccc(C(=O)NCCc3ccc(S(N)(=O)=O)cc3)cc2)cc1	-13%	-3%[11.6 µM]	32µM*	?	1	?	.	Pol iota confirm=?
COc1ccccc1C(=O)NNC(=O)c1ccc(Br)o1	-2%	3%	-11%	-8%	3	?	.
Cc1ccc(C(=O)c2sc3c(c2N)c(=O)[nH]c(=O)n3CCc2ccccc2)cc1	-4%	1%	-7%	-13%	-1	-17%	.
COC(=O)c1ccc(Cn2nnc3sc4c(c3c2=O)CCCC4)cc1	-6%	.	-8%	.	.	?	.
Cc1cccc(/C(N)=N/OC(=O)c2cccs2)c1	-8%	-1%	8%	-12%	?	1%	16µM*
CC(=O)Nc1ccc(S(=O)(=O)N2CCC(N3CCN(Cc4ccc(C)cc4)C(=O)C3=O)CC2)cc1	-38%	.	79µM*	?	.	45µM*	.	Pol iota confirm=?
O=C(N/N=C/c1c(O)ccc2ccccc12)c1ccc(Br)o1	0%	?	101%	?	-1	13µM*	18µM*
Cc1nnc(NC(=O)CSc2nnc(-c3ccco3)n2C(C)C)s1	-5%	-2%	84%	-7%	1	-7%	.
C[n+]1cccc(C2C(C#N)=C(N)Oc3c2ccc2ccccc32)c1 (stereo not drawn)	-23%	28%	109%	-14%	-8	7%	.
Cc1ccc(C)c(N2CCN(C(=O)CCn3c(=S)[nH]c4cc5c(cc4c3=O)OCO5)CC2)c1	-13%	0%	20%	-9%	2	22%	.
O=C(CNC(=O)c1ccccc1Cl)OCc1cc(=O)n2ccsc2n1	-24%	.	-4%	-6%	.	-1%	.
SMILES	POLK inh	WRN inhibitor	Pol iota inh	POLH inh	PI5P4Ka inh	Pol beta inh	TbPGK inh	others
CCCc1nnc(NC(=O)C(CC)Sc2nnc3c4ccccc4n(C)c3n2)s1 (stereo not drawn)	-17%	.	36%	15%	.	-1%	.
O=C(CCCN1C(=O)/C(=C\c2ccccc2)SC1=S)N1CCOCC1	-16%	-35%	10%	-5%	-1	.	.
CC[C@]1(C(=O)OC)[C@H]2C(=O)N(Cc3ccccc3)C(=O)[C@H]2[C@H]2CN(C)C(=NCc3ccccc3)N21	1%	-2%	-6%	-9%	4	.	.
O=C1c2cccc3cc([N+](=O)[O-])cc(c23)C(=O)N1CCN1CCCC1	79µM*	3%[11.6 µM]	20µM*	-7%	1	14µM*	.	Pol iota confirm=19*
Nc1c(/C=C2/C=CC(=O)C(O)=C2)c(=O)nc2sc(CC(=O)N3CCCCC3)nn12	?	-3%	?	-10%	-11	?	1.6µM*
CC1=C(C(=O)N(C(C)C)C(C)C)CC(CC(=O)NCCCCc2ccccc2)C(=O)N1CCCN1CCCC1=O (stereo not drawn)	.	-1%	.	.	4	.	.
CN(C)C(=O)C1Cc2ccccc2CN1S(=O)(=O)c1ccc(F)cc1 (stereo not drawn)	2%	0%	-6%	-1%	3	-1%	.
CC(C)(Oc1ccc(Cl)cc1)C(=O)OCC(=O)NCCc1ccccc1	-10%	1%	43%	-24%	0	-1%	.
CC(=O)c1ccc2c(c1)C1C=CCC1C(C(=O)O)N2 (stereo not drawn)	3.5µM*	14µM*	1.6µM*	1µM*	-91*	32µM*	9.2µM*
CCCc1cc(=O)oc2cc(OCC(=O)Nc3ccc(S(N)(=O)=O)cc3)ccc12	40µM*	?	5µM*	10µM*	-4	89µM*	.	Pol iota confirm=38*
Cc1ccsc1/C=N/Nc1nc(=O)[nH]nc1C	-3%	1%	-15%	-18%	?	18%	18µM*

Source: PubChem BioAssay
